7 compounds from PubChem BioAssay (NCI) can be followed below.

Test systems include NCI-H23 lung; NCI-H322M lung; HOP-62 NSCLC; NCI-H460 lung; HOP-92 NSCLC; NCI-H522 lung; A549/ATCC NSCLC; 786-0 renal; COLO 205 colon; DU-145 prostate; K-562 leukemia; MALME-3M melanoma; MDA-MB-231 breast; RXF 393 renal; SF-268 CNS; SF-295 CNS; SF-539 CNS; UACC-257 melanoma; M14 melanoma; HCT-15 colon.
What all share (assay): NCI-60 one-dose screen, 48 h (100 = growth as untreated, 0 = no growth, -100 = all killed)
Holding throughout (settings): 10 µM unless noted

SMILES strings stand for the structures. Compounds without any hit were thinned out: in the full panel of roughly 83,000, 20% have a hit.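 Activity criterion: percent growth below 10, measured after cells in 96-well plates were exposed to a single compound concentration for 48 hours.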 A number with no mark means an inactive call. Active and inactive are the calls of the source.

For `COc1ccc(/C=C2/SC(=O)N(CC(=O)N3CCN(c4cc5c(cc4F)c(=O)c(C(=O)O)cn5C4CC4)CC3)C2=O)cc1`, the growth is 100% in the assay with NCI-H23 lung; 99% with NCI-H322M lung; 97.6% in the assay on HOP-62 NSCLC; 103% in the assay with NCI-H460 lung; 113% in the assay with HOP-92 NSCLC; 87.1% in the assay on NCI-H522 lung. In addition, the growth in the assay with A549/ATCC NSCLC was 92.2%; in the assay on 786-0 renal, 97.3%; in the assay with COLO 205 colon it was 108%; with DU-145 prostate, 115%; in the assay with K-562 leukemia, 110%; in the assay on MALME-3M melanoma it was 98.5%. The growth in the assay on MDA-MB-231 breast is 103%; with RXF 393 renal, 117%; in the assay on SF-268 CNS it was 101%; in the assay on SF-295 CNS, 101%; in the assay with SF-539 CNS, 91.1%; in the assay on UACC-257 melanoma, 91.9%. The growth was 103% in the assay with M14 melanoma and 109% with HCT-15 colon.
`COc1cccc(C2=NN3C(C2)c2ccccc2OC3c2ccc(/C=C3\SC(=O)NC3=O)cc2)c1` (stereo not given): the growth with NCI-H23 lung was 92.3%; in the assay with NCI-H322M lung, 97.8%; in the assay with HOP-62 NSCLC, 110%; with NCI-H460 lung, 101%; in the assay on HOP-92 NSCLC, 106%; in the assay with NCI-H522 lung, 87.8%. In addition, the growth with A549/ATCC NSCLC is 103%; with 786-0 renal it was 95.6%; in the assay with COLO 205 colon, 119%; in the assay on DU-145 prostate, 106%; with K-562 leukemia it was 105%; with MALME-3M melanoma it was 105%. Also, the growth was 95.4% in the assay on MDA-MB-231 breast; 105% in the assay with RXF 393 renal; 94.6% in the assay on SF-268 CNS; 94.3% in the assay on SF-295 CNS; 102% in the assay with SF-539 CNS; 106% in the assay with UACC-257 melanoma. In addition, the growth is 104% with M14 melanoma and 95.2% in the assay on HCT-15 colon.
Turning to `O=c1oc2ccc(Cl)cc2c(=O)n1-c1ccc(Cl)cc1F`, the growth in the assay with NCI-H23 lung is -4.79% (active); in the assay with NCI-H322M lung it was 4.88% (active); in the assay with HOP-62 NSCLC it was -6.42% (active); in the assay with NCI-H460 lung, 3.59% (active); in the assay on HOP-92 NSCLC, -12.9% (active); in the assay with NCI-H522 lung, -20.9% (active). Further, the growth was 5.46% (active) in the assay on A549/ATCC NSCLC; 5.1% (active) in the assay with 786-0 renal; 6.93% (active) in the assay with COLO 205 colon; 15.3% in the assay with DU-145 prostate; 4.6% (active) in the assay with K-562 leukemia; -29.9% (active) in the assay with MALME-3M melanoma. The growth with MDA-MB-231 breast is -17% (active); in the assay with RXF 393 renal it was 4.5% (active); with SF-268 CNS, 7.63% (active); with SF-295 CNS, -64.2% (active); with SF-539 CNS, 1.24% (active); with UACC-257 melanoma, -15.1% (active). The growth is 0.632% (active) in the assay on M14 melanoma and 1.3% (active) in the assay on HCT-15 colon.
For `O=C(Nc1ccc(N2CCNCC2)cn1)c1[nH]ncc1Nc1ncnc2sccc12`, the growth with NCI-H23 lung is 18.4%; in the assay on NCI-H322M lung, 59.1%; with HOP-62 NSCLC, 73%; in the assay with NCI-H460 lung, 43.1%; in the assay with HOP-92 NSCLC it was 52.5%; with NCI-H522 lung, -3.84% (active). Moreover, the growth in the assay on A549/ATCC NSCLC is 4.12% (active); with 786-0 renal it was -43.6% (active); in the assay with COLO 205 colon it was 29%; with DU-145 prostate it was 41.9%; in the assay with K-562 leukemia, -60.1% (active); in the assay on MALME-3M melanoma, -67.7% (active). The growth in the assay on MDA-MB-231 breast is -35.8% (active); with RXF 393 renal it was 46.6%; in the assay on SF-268 CNS, 40.8%; in the assay on SF-295 CNS, 97.3%; with SF-539 CNS, -28.8% (active); with UACC-257 melanoma, 69.8%. In addition, the results for the growth in the assay with M14 melanoma and in the assay with HCT-15 colon were -61.3% (active) and 69.7%, respectively.
As to `Cc1ccc(Cc2cnc(NC(=O)CN3C(=O)/C(=C\c4ccccc4)SC3=S)s2)cc1`, the growth in the assay with NCI-H23 lung is 103%; with NCI-H322M lung it was 109%; with HOP-62 NSCLC, 109%; in the assay with NCI-H460 lung it was 103%; with HOP-92 NSCLC, 113%; in the assay with NCI-H522 lung it was 94.7%. Also, the growth is 103% in the assay on A549/ATCC NSCLC; 105% in the assay with 786-0 renal; 116% with COLO 205 colon; 111% with DU-145 prostate; 101% in the assay with K-562 leukemia; 104% in the assay with MALME-3M melanoma. In addition, the growth is 108% with MDA-MB-231 breast; 113% with RXF 393 renal; 101% with SF-268 CNS; 101% with SF-295 CNS; 100% in the assay with SF-539 CNS; 107% in the assay on UACC-257 melanoma. The growth with M14 melanoma is 107%; in the assay with HCT-15 colon, 103%.
In the case of `CC[C@H](C)[C@@H](C(=O)OC)n1cc(CNC(=O)[C@@H](Cc2ccccc2)NC(=O)OCc2ccccc2)nn1`, the growth with NCI-H23 lung was 104%; with NCI-H322M lung, 95.5%; with HOP-62 NSCLC it was 103%; in the assay on NCI-H460 lung, 104%; in the assay on HOP-92 NSCLC it was 96.4%; in the assay on NCI-H522 lung it was 87.4%. For the same compound, the growth was 87.2% with A549/ATCC NSCLC; 106% in the assay with 786-0 renal; 122% in the assay with COLO 205 colon; 104% with DU-145 prostate; 95.9% in the assay on K-562 leukemia; 100% with MALME-3M melanoma. The growth with MDA-MB-231 breast was 101%; in the assay with RXF 393 renal, 104%; in the assay with SF-268 CNS it was 93.8%; with SF-295 CNS it was 99.4%; in the assay with SF-539 CNS, 104%; in the assay on UACC-257 melanoma, 95.8%. Besides, the growth with M14 melanoma is 109%; in the assay on HCT-15 colon, 97.5%.
With `COC(=O)/C(CCC=C(C)C)=C1\[C@@H](OC(C)=O)C[C@@]2(C)[C@H]1C[C@@H](O)[C@H]1[C@@]3(C)CC[C@H](NC(=O)c4cnccn4)[C@@H](C)[C@@H]3CC[C@@]12C`, the growth with NCI-H23 lung was 103%; in the assay on NCI-H322M lung, 108%; with HOP-62 NSCLC, 102%; in the assay on NCI-H460 lung, 109%; with HOP-92 NSCLC, 100%; in the assay on NCI-H522 lung, 89.6%. The growth was 97.9% in the assay with A549/ATCC NSCLC; 92.2% in the assay with 786-0 renal; 110% with COLO 205 colon; 93.7% in the assay on DU-145 prostate; 85.5% with K-562 leukemia; 100% with MALME-3M melanoma. The growth was 96.5% with MDA-MB-231 breast; 107% with RXF 393 renal; 94.8% with SF-268 CNS; 103% in the assay on SF-295 CNS; 105% in the assay with SF-539 CNS; 110% in the assay with UACC-257 melanoma. Moreover, the values for the growth in the assay with M14 melanoma and with HCT-15 colon were 99.8% and 96.3%, respectively.
